According to PubChem BioAssay AID2595 (National Center for Advancing Translational Sciences (NCATS), 2010):
Values joined by “and” are separate entries in the source; they are usually repeats but may differ in a detail not shown here. Equal entries are not always repeated. Records with an inconclusive call do not appear. Active and inactive are the calls of the source. Calls follow the shape of the dose curve; as a rule, active = well fitted inhibition curve with a large enough effect; inconclusive = small, poorly fitted or top-dose-only effect, or effect the other way; inactive = flat fitted curve, though single readings scatter.

Each molecule was assayed against Lysosomal acid glucosylceramidase (Homo sapiens) (UniProt P04062) (assay: qHTS Assay for Inhibitors and Activators of N370S glucocerebrosidase as a Potential Chaperone Treatment of Gaucher Disease: Purified Non-mutant Glucocerebrosidase). Settings: purified wildtype GC, 4MU-beta-glucoside fluorescence, 40 min; series mostly up to 76.9 µM.
Sequence of Lysosomal acid glucosylceramidase (Homo sapiens) (P04062 whole entry, looked up): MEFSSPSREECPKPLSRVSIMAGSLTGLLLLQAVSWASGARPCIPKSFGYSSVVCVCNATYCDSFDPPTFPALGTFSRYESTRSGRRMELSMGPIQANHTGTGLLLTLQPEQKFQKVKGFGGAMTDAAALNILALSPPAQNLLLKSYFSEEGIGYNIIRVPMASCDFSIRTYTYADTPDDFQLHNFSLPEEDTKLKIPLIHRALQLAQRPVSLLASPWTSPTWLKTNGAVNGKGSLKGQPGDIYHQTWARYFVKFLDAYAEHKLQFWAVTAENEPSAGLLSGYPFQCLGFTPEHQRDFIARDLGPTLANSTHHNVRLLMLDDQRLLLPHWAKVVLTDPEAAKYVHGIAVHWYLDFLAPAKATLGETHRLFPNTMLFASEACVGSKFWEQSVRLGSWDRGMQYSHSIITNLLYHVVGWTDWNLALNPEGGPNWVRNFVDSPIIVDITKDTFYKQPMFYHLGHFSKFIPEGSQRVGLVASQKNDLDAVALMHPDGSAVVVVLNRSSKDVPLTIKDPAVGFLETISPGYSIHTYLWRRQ
Source text: NIH Chemical Genomics Center [NCGC] NIH Molecular Libraries Probe Production Centers Network [MLPCN] MLPCN Grant: MH086442-01 Assay Submitter (PI): Wei Zheng Glucocerebrosidase (GC) catalyzes the hydrolysis of beta-glucocerebroside to glucose and ceramide in lysosomes. Mutations in the glucocerebrosidase gene result in Gaucher disease, an autosomal recessive lysosomal storage disorder. Many of the mutations encountered in patients with Gaucher disease are missense alterations that may cause misfolding, decreased stability and/or mistrafficking of this lysosomal protein. […] These inhibitors include iminosugar analogs and three non-iminosugar inhibitors identified from a previous HTS of 62,000 compounds with the wild type recombinant enzyme. However, the enhancement of enzyme activity by the chaperone action of an enzyme inhibitor must be balanced against the direct inhibition of the enzyme. An enzyme activator could also function as a chaperone by binding to the enzyme and helping to correct its misfolding and mistrafficking. While activators for GC have not yet been identified, they may have better therapeutic potential than inhibitors. Therefore the discovery and development of chemical activators may provide a new strategy for the chaperone therapy. We have optimized a new assay using N370S mutant GC derived from the spleen of a Gaucher patient. […] In addition, the MLPCN compound library has expanded, which increases the chance of finding new and better probes. This assay characterizes compound activity using purified wildtype enzyme instead of mutant enzyme from tissue homogenate. Compound activity differences may be due to the absence of endogenous cofactors found in tissue homogenate as well as inherent differences in enzyme stability and catalytic activity between the N370S and wildtype forms of the protein.
NCGC Assay Protocol Summary: This is a fluorogenic enzyme assay with 4-methylumbelliferyl-beta-D-glucopyranoside as the substrate and purified wildtype glucocerebrosidase as the enzyme preparation. Upon the hydrolysis of this fluorogenic substrate, the resulting product, […] which can be detected by a standard fluorescence plate reader. Data were normalized to the controls for basal activity (without enzyme) and 100% activity (with enzyme). The AC50 values were determined from concentration-response data modeled with the standard Hill equation. Assay buffer: 50 mM citric acid (titrated with potassium phosphate to pH 5.0), 100 mM potassium chloride, 10 mM sodium chloride, 1 mM magnesium chloride, 0.01% Tween-20. 1536-well assay protocol: (1) Add 2 ul/well of glucocerebrosidase enzyme solution (5 nM final) (2) Add 23 nL compounds in DMSO solution. The final titration was 0.5 nM to 58 uM. (3) Add 2 ul of substrate (1 mM final) (4) Incubate at 37C for 40 min. (5) Add 2 ul stop solution (1M NaOH and 1M Glycine mixture, pH 10) (6) Detect the assay plate in a ViewLux plate reader (PerkinElmer) with Ex=365 nm and Em=440nm. Keywords: Glucocerebrosidase, beta-glucosidase, Gaucher Disease, pharmacological chaperone, chaperone therapy, high throughput screening, glucocerebrosidase inhibitor, MLSMR, MLSCN, NIH Roadmap, qHTS and NCGC

Compound	Potency
Cc1ccc(-c2nc(N3CCN(S(=O)(=O)c4ccc(F)cc4)CC3)c3ccc(Cl)cc3n2)cc1	inactive
O=S(=O)(Cc1ccccc1)N1CCN(c2nc(-c3cccs3)nc3ccccc23)CC1	10 µM (active)
O=S(=O)(c1ccccc1C(F)(F)F)N1CCN(c2nc(-c3cccs3)nc3ccccc23)CC1	4.47 µM (active)
S=C(NCCCc1cnc[nH]1)NCCCN(Cc1ccc(Cl)c(Cl)c1)c1ccc(Br)cn1	0.708 µM (active)
O=S(=O)(c1ccc(Cl)cc1)N1CCN(c2nc(-c3cccs3)nc3ccccc23)CC1	2.51 µM (active) and 6.31 µM (active)
Cc1ccc(S(=O)(=O)N2CCN(c3nc(-c4ccc(F)cc4)nc4cc(Cl)ccc34)CC2)cc1	inactive
Cc1ccc(Cl)cc1NC(=O)c1ccccc1OCC(=O)Nc1ccc(Cl)cc1	inactive
O=S(=O)(c1cccc(C(F)(F)F)c1)N1CCN(c2nc(-c3cccs3)nc3cc(Cl)ccc23)CC1	inactive
O=S(=O)(c1cccs1)N1CCN(c2nc(-c3cccs3)nc3ccccc23)CC1	8.91 µM (active)
CC(C)(C)C(=O)OCCNc1nc(-c2ccccc2)nc2ccccc12	0.708 µM (active)
O=S(=O)(c1ccccc1)N1CCN(c2nc(-c3ccc(F)cc3)nc3cc(Cl)ccc23)CC1	inactive
O=S(=O)(c1ccc(F)cc1)N1CCN(c2nc(-c3ccc(F)cc3)nc3cc(Cl)ccc23)CC1	inactive
O=S(=O)(c1cccc2ccccc12)N1CCN(c2nc(-c3cccs3)nc3ccccc23)CC1	14.1 µM (active)
O=S(=O)(c1ccc(F)cc1)N1CCN(c2nc(-c3cccs3)nc3cc(Cl)ccc23)CC1	inactive
O=S(=O)(c1ccc(F)cc1)N1CCN(c2nc(-c3cccc(Br)c3)nc3ccccc23)CC1	inactive
COc1cccc(S(=O)(=O)N2CCN(c3nc(-c4cccs4)nc4ccccc34)CC2)c1	10 µM (active)
OCCNc1nc(-c2cccs2)nc2ccccc12	17.8 µM (active)

Compound	Potency
COc1ccc(-c2nc(N3CCN(S(=O)(=O)c4ccc(F)cc4)CC3)c3ccccc3n2)cc1	inactive
O=S(=O)(c1ccccc1Cl)N1CCN(c2nc(-c3cccs3)nc3ccccc23)CC1	2.82 µM (active)
Cc1ccc(S(=O)(=O)N2CCN(c3nc(-c4cccs4)nc4ccccc34)CC2)cc1	2 µM (active) and 10 µM (active)
O=S(=O)(c1ccc2c(c1)OCCO2)N1CCN(c2nc(-c3cccs3)nc3ccccc23)CC1	2.51 µM (active)
O=S(=O)(c1ccc(Cl)cc1)N1CCN(c2nc(-c3cccc(Br)c3)nc3ccccc23)CC1	inactive
O=S(=O)(c1ccc(F)cc1)N1CCN(c2nc(-c3ccccc3)nc3cc(Cl)ccc23)CC1	inactive
NS(=O)(=O)c1ccc(S(=O)(=O)N2CCN(c3nc(-c4cccs4)nc4ccccc34)CC2)cc1	15.8 µM (active)
CC(C)C(C)NC(=O)CSc1nc2scc(-c3ccco3)c2c(=O)n1-c1ccccc1 (centres undefined)	inactive
O=S(=O)(c1ccc2ccccc2c1)N1CCN(c2nc(-c3cccs3)nc3ccccc23)CC1	8.91 µM (active)
O=C(c1ccc2c(c1)OCCO2)N1CCN(c2nc(-c3cccs3)nc3ccccc23)CC1	31.6 µM (active)
c1csc(-c2nc(NCC3CCCO3)c3ccccc3n2)c1 (centres undefined)	15.8 µM (active)
Cc1cc(C)cc(N(CC(=O)NC2CCCCCC2)S(=O)(=O)c2c(C)[nH]c(=O)[nH]c2=O)c1	0.398 µM (active)
O=S(=O)(c1ccc(Cl)cc1)N1CCN(c2nc(-c3ccc(Cl)cc3)nc3ccccc23)CC1	inactive
O=S(=O)(c1ccc(Cl)cc1)N1CCN(c2nc(-c3ccc(F)cc3)nc3cc(Cl)ccc23)CC1	inactive
COc1ccc(S(=O)(=O)N2CCN(c3nc(-c4cccs4)nc4ccccc34)CC2)cc1	14.1 µM (active)
O=S(=O)(c1ccc(Cl)cc1)N1CCN(c2nc(Nc3cc(Cl)ccc3O)nc3ccccc23)CC1	1.26 µM (active)
O=S(=O)(c1ccc2c(c1)OCCO2)N1CCN(c2nc(-c3ccccc3)nc3ccccc23)CC1	12.6 µM (active)
